The list is not random: actives were taken first. Their share in the collection is about 7%.
rCAG RNA binder: binders of r(CAG) RNA repeats, primary screen, biochemical, fluorescence | r(CAG) RNA repeat, TO-PRO-1 dye displacement fluorescence | inhibition, % at 3 µM | 370,000 compounds, 1.3% hits | AID 651821, 2012;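 active = inhibition above the plate cutoff, the mean of all test compounds on that plate plus 3 SD, cut at about 35% in these data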;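 note: 0% = DMSO alone and 100% = 100 µM mitoxantrone as full dye displacement; higher means more dye released from RNA so lower well fluorescence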
ADAM17 inh: ADAM17 inhibitors, primary screen, biochemical, QFRET | recombinant ADAM17, EDANS/DABCYL FRET peptide cleavage | inhibition, % at 6.95 µM | AID 720648, 2013 | Disintegrin and metalloproteinase domain-containing protein 17 (Homo sapiens), P78536 | 370,000 compounds, 0.83% hits;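 active = inhibition above the mean of compounds lying between control limits plus 3 SD, set per campaign, cut at about 8.5% in these data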;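 note: 0% = DMSO-only wells as the low control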
KLK7 zymogen act: proKLK7 zymogen activators, primary screen, biochemical, fluorescence intensity; Kallikrein-7 (Homo sapiens), P49862; purified proKLK7, EDANS-DABCYL substrate fluorescence; 100% is mature enzyme control, 0% vehicle; activation, % at 7 µM; 370,000 compounds, 0.9% hits; AID 652039, 2013;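 active = activation above the mean of all tested compounds plus 3 SD, computed per campaign excluding outliers beyond control limits, cut at about 13% in these data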
Target sequence (P49862 whole entry, looked up): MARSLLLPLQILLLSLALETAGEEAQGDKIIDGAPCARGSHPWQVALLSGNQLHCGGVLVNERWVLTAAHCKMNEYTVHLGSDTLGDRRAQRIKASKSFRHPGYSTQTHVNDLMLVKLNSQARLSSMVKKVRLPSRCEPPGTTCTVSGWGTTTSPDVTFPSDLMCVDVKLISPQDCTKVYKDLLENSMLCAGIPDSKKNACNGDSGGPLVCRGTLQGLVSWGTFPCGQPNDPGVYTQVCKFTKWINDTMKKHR
ADAM10 inh: human ADAM10 inhibitors, primary screen, biochemical, QFRET, HTS. recombinant ADAM10, EDANS/DABCYL FRET peptide cleavage, 3 h. inhibition, % at 7 µM. 370,000 compounds, 0.62% hits. AID 720582, 2013;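 active = inhibition above a per-campaign cutoff equal to the mean of compounds falling between control-based bounds plus 3 SD, cut at about 20% in these data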;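 note: 0% = DMSO wells while the 100% control is not disclosed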
GRIN3A LBD mod: binders of NR3A ligand-binding domain, primary screen, biophysical, differential scanning fluorimetry, uHTS | Glutamate receptor ionotropic, NMDA 3A (GRIN3A) ligand-binding domain | NR3A LBD differential scanning fluorimetry, Tm shift; 0% = protein alone, 100% = glycine-bound protein | Tm shift relative to glycine control, % at 25 µM | 340,000 compounds, 2.5% hits | AID 1259313, 2017;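 active = melting temperature shift of at least 10% of the positive control shift, at one fixed dose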
AHR act: AHR activators, primary screen, cell-based, luminescence, luciferase reporter, human; AHR-responsive luciferase reporter cells; activation, % at 5 µM; 320,000 compounds, 2.5% hits; AID 2796, 2010; in the data active = activation above about 47%;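 note: 0% = vehicle wells and 100% = reference agonist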
AHR act confirm: AHR activators, confirmation, cell-based, luminescence, luciferase reporter, human; shares compounds with AHR act; human cells, AHR-responsive luciferase reporter; activation, % at 9 µM; 2,300 compounds, 87% hits; in the data active = activation above about 49%;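 note: HepG2 hepatoma cells carrying a DRE-driven firefly luciferase reporter; 0% = vehicle wells and 100% = reference agonist wells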
PXR counter: human PXR activators, counter-screen for AHR activator project, cell-based, luciferase luminescence; cell-based PXR reporter; shares compounds with AHR act; activation, % at 11.6 µM; 2,300 compounds, 88% hits; in the data active = activation above about 11%;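 note: human hepatoma DPX-2 cells expressing full-length human PXR; 0% = DMSO and 100% = reference agonist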
Numbers without * were called inactive; i = inactive; nt = no result shown.

SMILES	rCAG RNA binder	ADAM17 inh	KLK7 zymogen act	ADAM10 inh	GRIN3A LBD mod	AHR act	AHR act confirm	PXR counter
CCOC(=O)[C@]12CCC=C1N(Cc1ccccc1)C(=O)[C@H](CC(=O)NCCCCc1ccccc1)C2	2	2	1	5	nt	nt	nt	nt
Cc1cccc2cc(C#N)c(NCCCn3ccnc3)nc12	-7	-117	2	-393	0	92*	67*	33*
O=C(N[C@H](C(=O)N1CCC[C@H]1C(=O)NCCc1ccccc1Cl)c1ccccc1)c1cccs1	0	-1	1	1	nt	nt	nt	nt
Cc1[nH]c2ccccc2c1C(=O)/C=C\c1ccccc1Cl	8	5	0	19	11*	157*	112*	78*
COc1cccc(OC)c1C(=O)Nc1sc2c(c1C(N)=O)CCN(Cc1ccccc1)C2	4	-28	2	-109	0	129*	85*	59*
C/C(CC(=O)Nc1cc(Cl)ccc1Cl)=N\NC(N)=S	7	2	0	7	0	84*	2	14*
Cc1ccc(C(=O)N/N=C/c2cccc(OC(=O)/C=C/c3ccco3)c2)cn1	1	-2	0	-1	0	4	nt	nt
COc1ccc2nccc(/C=C/c3ccnc4ccc(OC)cc34)c2c1	-3	-85	-53	-173	1	105*	96*	34*
N#Cc1ccc(CSc2ccccn2)c(Cl)c1	-6	-1	0	-10	-1	-5	nt	nt
CC(=O)Nc1sc2c(c1-c1nc3ccccc3s1)CCN(C(C)C)CC2	nt	-24	nt	-82	nt	nt	nt	nt
S=c1[nH]c2ccccc2n1CCOc1ccccc1	-2	-2	0	10	-1	96*	102*	77*
Cc1cccc2nc(C(=O)Nc3cc(Cl)ccc3-n3cncn3)cn12	0	-3	0	-11	-3	88*	88*	30*
CCOc1cc(/C=C2\SC(=N)N(c3nonc3N)C2=O)ccc1OCC(N)=O	5	2	0	0	-5	3	nt	nt
Nc1nc2ccccc2n1/N=C/c1ccc([N+](=O)[O-])s1	3	5	0	5	-1	128*	79*	11*
CS(=O)(=O)c1ccc(Cl)c(NC(=O)COC(=O)CCCN2C(=O)c3cccc4cccc(c34)C2=O)c1	1	-12	1	-40	2	-2	nt	nt
Cn1c(=O)c([N+](=O)[O-])c(NCCc2ccccc2)c2ccccc21	2	2	-1	2	-15	81*	89*	49*
COc1cc(/C=N\NC(=O)C2COc3ccccc3O2)cc(OC)c1O (stereo not given)	-2	-17	-8	-35	1	4	nt	nt
COc1ccccc1Nc1nc2ccccc2[nH]1	0	-3	0	-4	-4	119*	63*	35*
O=C(CSCc1ccccc1)Nc1ccc2c(c1)OCO2	7	-5	0	-7	-1	15	nt	nt
COc1ccc(S(=O)(=O)Nc2ccccc2)cc1	2	1	0	1	0	1	nt	nt
CCn1c([N+](=O)[O-])nc2c1c(=O)[nH]c(=O)n2C	0	-2	0	-11	-2	nt	nt	nt
N#Cc1c(-c2ccccc2)cc2nc3ccccc3n2c1N	5	-262	12	i	-30	85*	88*	31*
O=C(CSc1ncc(-c2ccccc2)[nH]1)Nc1cccc(O)c1	5	0	0	7	6	6	nt	nt
CC(=O)OC1[C@H](Oc2c(O)c(C)c3c4c2[C@@H](C)CC[C@@H]4[C@@H](C)C[C@@H]3C=C(C)C)OC[C@@H](O)[C@@H]1O (stereo not given in full)	5	4	0	6	-3	27	nt	nt
Cc1ccc(CNC(=O)c2cc3c(s2)CS(=O)(=O)C3)cc1	8	-1	-1	7	1	-1	nt	nt
SMILES	rCAG RNA binder	ADAM17 inh	KLK7 zymogen act	ADAM10 inh	GRIN3A LBD mod	AHR act	AHR act confirm	PXR counter
Fc1ccc2nc(Nc3nc4cc5c(cc4s3)OCCO5)sc2c1	28	-122	-16	-381	4	103*	52*	-6
O=C(CCN1C(=O)/C(=C\c2ccccc2F)SC1=S)N1CCCCC1	0	-5	0	-10	-3	0	nt	nt
COc1ccc(-c2nn(C)c3sc(C(=O)NCc4ccco4)cc23)cc1OC	4	-5	-2	-11	2	134*	112*	35*
O=C(NCc1ccco1)C(Cc1ccccc1)N1C(=O)c2ccccc2C1=O (stereo not given)	1	-5	0	2	-1	112*	93*	66*
C[C@H](CO)N1C[C@H](C)[C@@H](CN(C)S(C)(=O)=O)Oc2ccc(NC(=O)Nc3ccc(C(F)(F)F)cc3)cc2C1=O	1	3	0	1	2	-1	nt	nt
CCOc1ccccc1NC(=O)c1ccc2nccnc2c1	-1	-5	0	2	0	83*	109*	nt
Cc1ccc2c(c1)C1CS(=O)(=O)N(Cc3ccccc3)C(=O)N1C2 (stereo not given)	1	-5	0	-4	nt	nt	nt	nt
CCOC(=O)C(N)CSC1CC(=O)N(c2ccc(C(=O)OC)cc2)C1=O (stereo not given)	1	-5	0	12	-2	-2	nt	nt
C=C(C)CNC(=S)N/N=C\c1ccc2c(c1)OCO2	-1	-1	-1	-1	0	82*	64*	67*
CCN(CC)C(=O)CC[C@H]1CC[C@]2(CCCN(C(=O)c3ccco3)C2)O1	0	-3	0	-10	nt	nt	nt	nt
COc1ccccc1C(=O)NC1CCCCN(Cc2cccc(C(F)(F)F)c2)C1=O (stereo not given)	-2	2	0	9	nt	nt	nt	nt
N=c1c(C(=O)NCC2CCCO2)cc2c(=O)n3ccccc3nc2n1Cc1ccc(Cl)cc1 (stereo not given)	3	i	-5	i	-3	4	nt	nt

From PubChem BioAssay
